Laboratory results as given in PubChem BioAssay (Tox21).
Results filed as inconclusive are left out. Calls of active or inactive are those of the source. Unless noted, calls come from the whole dose curve; as a rule, active = well fitted curve in the direction sought with a large enough effect in the repeat runs; inconclusive = weak or mixed curves; inactive = no such curve, though single readings can be large; an effect the other way counts as inactive or inconclusive.

What was measured:
[1] = target: Luciferin 4-monooxygenase (Photinus pyralis) (UniProt P08659); assay: qHTS assay to identify small molecule inhibitors of firefly luciferase (AID 1224835); note: nearly all actives have a fitted effect of over 25% in size; note: potency is the fitted concentration of half-maximal effect
Sequence of Luciferin 4-monooxygenase (Photinus pyralis) (P08659 whole entry, looked up): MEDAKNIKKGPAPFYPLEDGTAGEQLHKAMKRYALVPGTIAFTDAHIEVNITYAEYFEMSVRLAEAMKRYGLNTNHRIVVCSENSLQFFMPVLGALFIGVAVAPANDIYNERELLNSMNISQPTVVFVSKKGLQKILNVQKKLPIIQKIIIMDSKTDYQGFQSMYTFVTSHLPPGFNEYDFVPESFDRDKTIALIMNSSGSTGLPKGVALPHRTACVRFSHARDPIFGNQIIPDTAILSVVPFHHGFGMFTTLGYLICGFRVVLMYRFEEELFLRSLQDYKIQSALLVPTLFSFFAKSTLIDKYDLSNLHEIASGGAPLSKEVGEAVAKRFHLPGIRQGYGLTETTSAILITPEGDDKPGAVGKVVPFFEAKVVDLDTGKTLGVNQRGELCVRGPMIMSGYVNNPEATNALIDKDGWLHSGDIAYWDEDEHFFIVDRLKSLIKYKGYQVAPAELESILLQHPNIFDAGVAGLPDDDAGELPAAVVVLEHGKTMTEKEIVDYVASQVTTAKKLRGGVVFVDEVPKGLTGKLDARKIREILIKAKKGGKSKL
Method in brief: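 Quantitative HTS format; KM concentrations of both substrates. Purified P. pyralis FLuc activity quantified from luminescence images.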

[2] = qHTS assay to identify small molecule agonists of the constitutive androstane receptor (CAR) signaling pathway - cell viability counter screen (AID 1224836); note: nearly all actives have a fitted effect of over 45% in size
Method in brief: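 Fluorescence from CellTiter-Fluor indicates live cells after 23 h exposure. The human hepatoma line expresses hCAR and a CYP2B6-2.2kb reporter. Incubation medium contains 0.75 uM PK11195 (final).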

[3] = qHTS assay to identify small molecule antagonists of the constitutive androstane receptor (CAR) signaling pathway - cell viability counter screen (AID 1224837); note: nearly all actives have a fitted effect of over 45% in size
Method in brief: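 HepG2 cells stably expressing hCAR and a CYP2B6-2.2kb reporter were plated and pre-incubated 4 hr at 37 C/5% CO2, then given compounds at 15 concentrations plus 50 nM CITCO (final). After 23 hr, viability was read by CellTiter-Fluor fluorescence.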

[4] = target: Nuclear receptor subfamily 1 group I member 3 (Homo sapiens) (UniProt Q14994); assay: qHTS assay to identify small molecule agonists of the constitutive androstane receptor (CAR) signaling pathway (AID 1224839);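 note: HepG2 cells stably carrying human CAR and a CYP2B6 luciferase reporter; nearly all actives have a fitted effect of over 15% in size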
Sequence of Nuclear receptor subfamily 1 group I member 3 (Homo sapiens) (Q14994 whole entry, looked up): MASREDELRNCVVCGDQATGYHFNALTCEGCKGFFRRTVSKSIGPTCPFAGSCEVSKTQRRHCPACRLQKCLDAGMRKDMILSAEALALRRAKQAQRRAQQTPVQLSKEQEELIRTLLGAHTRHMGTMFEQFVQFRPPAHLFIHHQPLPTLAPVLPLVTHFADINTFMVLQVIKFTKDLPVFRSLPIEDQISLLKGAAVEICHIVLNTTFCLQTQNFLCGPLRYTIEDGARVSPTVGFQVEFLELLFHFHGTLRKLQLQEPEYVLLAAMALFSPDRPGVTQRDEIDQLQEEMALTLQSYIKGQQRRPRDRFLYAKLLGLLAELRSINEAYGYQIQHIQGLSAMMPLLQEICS
Method in brief: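 Stable hCAR/CYP2B6-2.2kb HepG2 line in DMEM with 10% FBS; compounds (15 concentrations) and 0.75 uM PK11195 final, 24 h at 37 C/5% CO2, then ONE-Glo luminescence after 30 min.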

[5] = qHTS assay to identify small molecule antagonists of the estrogen related receptor signaling pathway with the pleiotropic PPARgamma coactivator (PGC) from Tox21 10K library - cell viability counter screen (AID 1224840; active = well fitted cell-killing curve with a large enough effect in the repeat runs, not every such curve was filed as active; note: nearly all actives have a fitted effect of over 40% in size)
Method in brief: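 PGC/ERR cells were seeded at 2,000 cells/well and left 6 hours at 37 C/5% CO2 before pin-tool addition of compounds in DMSO. After 17.5 hours at 37 C, CellTiter-Fluor was added and fluorescence read 30 minutes later.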

[6] = qHTS assay to identify small molecule agonists of the estrogen related receptor signaling pathway with the pleiotropic PPARgamma coactivator (PGC) from Tox21 10K library (AID 1224842); note: nearly all actives have a fitted effect of over 15% in size; note: potency is the fitted concentration of half-maximal effect
Method in brief: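 PGC/ERR reporter cells (NTP line) were seeded 2,000 per well, rested 6 h at 37 C/5% CO2, then pin-dosed with compounds in DMSO for 18 h at 37 C; luciferase read by One-Glo luminescence after 30 min at room temperature.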

[7] = qHTS assay to identify small molecule agonists of H2AX (AID 1224845; active = well fitted activation curve with a large enough effect in the signal ratio in the repeat runs, not every such curve was filed as active; the % refers to the signal ratio)
Method in brief: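 Wild-type CHO-K1 cells plated overnight, then exposed 3 hr at 37C to compounds at 15 concentrations (0.76% DMSO). Lysed, then HTRF anti-pH2AX(S139)-cryptate/anti-H2AX-d2 detection after 24 hr at room temperature; emissions 665 and 620 nm.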

[8] = qHTS assay to identify small molecule agonists of the hypoxia (HIF-1) signaling pathway (AID 1224846; active = well fitted activation curve with a large enough effect in the signal ratio in the repeat runs, not every such curve was filed as active; the % refers to the signal ratio)
Method in brief: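 HRE-bla ME-180 cells (beta-lactamase reporter under hypoxia response element) were plated at 2,000 cells/well in medium with 0.5% dialyzed FBS, rested 5 hrs, then given compounds in DMSO for 17 hrs at 37C, 5% CO2. Reporter induction was read with CCF4-AM FRET substrate.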

[9] = qHTS assay to identify small molecule antagonists of the estrogen related receptor (ERR) signaling pathway from Tox21 library (AID 1224848); note: nearly all actives have a fitted effect of over 50% in size; note: potency is the fitted concentration of half-maximal effect
Method in brief: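 Screening used an ERR reporter line supplied by NTP, exposed for 18 h at 37 C to library compounds delivered in DMSO. Signal was luciferase luminescence developed with ONE-Glo at room temperature for 30 min.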

[10] = qHTS assay to identify small molecule agonists of the estrogen related receptor (ERR) signaling pathway from Tox21 library (AID 1224849; calls by dose curve; note: nearly all actives have a fitted effect of over 15% in size); settings: ERR reporter cell line, ONE-Glo luciferase, 18 h; at 92.4 µM (top of the series) unless noted
Method in brief: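 ERR reporter cell line (NTP) seeded, rested 6 h at 37 C/5% CO2, then pinned with Tox21 compounds in DMSO. After 18 h at 37 C, ONE-Glo luciferase luminescence was read following 30 min at room temperature.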

[11] = qHTS RealTime-Glo MT Cell Viability Assay in HepG2 cells - 24 hour (AID 1224867); note: nearly all actives have a fitted effect of over 50% in size
Method in brief: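 HepG2 suspension premixed with RealTime-Glo reagents is plated at 600 cells per well and left 5 h at 37 C/5% CO2. Compounds in DMSO then go in, and bioluminescence reflecting viable cell number is recorded over 40 h.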

[12] = qHTS RealTime-Glo MT Cell Viability Assay in HEK293 cells - 32 hour (AID 1224868); note: nearly all actives have a fitted effect of over 50% in size; note: potency is the fitted concentration of half-maximal effect
Method in brief: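 Reads taken at 0, 8, 16, 24, 32 and 40 h from the same wells. HEK293 cells (600/well) carried RealTime-Glo reagents from seeding, with compound added after a 5 h settle at 37 C.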

[13] = A CellTox Green Cytotoxicity Assay to monitor cytotoxicity in HEK293 cells - 0 hour (AID 1224869); note: nearly all actives have a fitted effect of over 50% in size
Method in brief: (§1)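 HEK293 cells premixed with CellTox Green dye were seeded at 600 cells/well and left 5 h at 37 C/5% CO2 before pin transfer of 23 nL compound in DMSO. Fluorescence from dye bound to dead-cell DNA was read during 40 h treatment.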

[14] = qHTS RealTime-Glo MT Cell Viability Assay in HepG2 cells - 40 hour (AID 1224870); note: nearly all actives have a fitted effect of over 50% in size
Method in brief: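 HepG2 cells mixed with RealTime-Glo MT reagents (NanoLuc plus cell-permeant prosubstrate) were seeded at 600 cells/well, incubated 5 h at 37 C/5% CO2, then pinned with compounds in DMSO; nonlytic luminescence tracked viability during 40 h treatment.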

[15] = A CellTox Green Cytotoxicity Assay to monitor cytotoxicity in HEK293 cells - 40 hour (AID 1224871); note: nearly all actives have a fitted effect of over 45% in size
Method in brief: as §1

[16] = target: Nuclear receptor subfamily 1 group I member 3 (Homo sapiens) (UniProt Q14994); assay: qHTS assay to identify small molecule antagonists of the constitutive androstane receptor (CAR) signaling pathway (AID 1224838); note: nearly all actives have a fitted effect of over 40% in size
Method in brief: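 HepG2 cells stably co-transfected with hCAR and a CYP2B6-2.2kb luciferase reporter were seeded 4 h before compound addition at 15 concentrations. Cells were stimulated with 50 nM CITCO (final) for 24 h at 37 C; luciferase luminescence was then read.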

[17] = qHTS assay to identify small molecule antagonists of the estrogen related receptor signaling pathway with the pleiotropic PPARgamma coactivator (PGC) from Tox21 10K library (AID 1224841; call rule not given here)
Method in brief: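 PGC/ERR reporter cells were seeded at 2,000 cells/well and held 6 hours at 37 C/5% CO2 before pin-tool addition of compounds in DMSO. After 18 hours at 37 C, One-Glo was added and luminescence read after 30 minutes at room temperature.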

[18] = target: Thyrotropin receptor (Homo sapiens) (UniProt P16473); assay: qHTS assay to identify small molecule agonists of the thyroid stimulating hormone receptor (TSHR) signaling pathway (AID 1224843; calls by dose curve; note: nearly all actives have a fitted effect of over 45% in size)
Sequence of Thyrotropin receptor (Homo sapiens) (P16473 whole entry, looked up): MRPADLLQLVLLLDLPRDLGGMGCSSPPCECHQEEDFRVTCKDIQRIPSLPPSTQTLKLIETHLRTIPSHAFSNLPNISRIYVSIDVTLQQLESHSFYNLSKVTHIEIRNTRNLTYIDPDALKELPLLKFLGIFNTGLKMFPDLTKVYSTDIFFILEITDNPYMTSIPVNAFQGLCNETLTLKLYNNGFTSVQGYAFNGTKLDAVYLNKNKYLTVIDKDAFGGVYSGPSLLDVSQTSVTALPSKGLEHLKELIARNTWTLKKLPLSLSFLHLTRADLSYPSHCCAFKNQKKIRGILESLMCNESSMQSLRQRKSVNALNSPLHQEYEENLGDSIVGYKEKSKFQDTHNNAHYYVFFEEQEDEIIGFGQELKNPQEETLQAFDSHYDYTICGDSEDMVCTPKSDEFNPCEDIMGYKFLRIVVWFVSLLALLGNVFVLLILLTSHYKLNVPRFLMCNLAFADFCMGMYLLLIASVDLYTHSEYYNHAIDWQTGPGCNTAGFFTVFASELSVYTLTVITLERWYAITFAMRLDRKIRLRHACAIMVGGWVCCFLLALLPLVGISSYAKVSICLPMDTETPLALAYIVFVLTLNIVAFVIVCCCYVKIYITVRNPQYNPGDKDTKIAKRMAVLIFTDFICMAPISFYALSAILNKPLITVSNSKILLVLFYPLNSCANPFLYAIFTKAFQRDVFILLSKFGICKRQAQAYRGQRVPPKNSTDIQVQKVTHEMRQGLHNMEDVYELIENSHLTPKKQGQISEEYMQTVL
Method in brief: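 Cell line HEK293 with TSHR; density 800/well. Exposure 30 min RT. Readout HTRF cAMP (cAMP-d2/anti-cAMP-cryptate), 1 h RT before reading.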

[19] = qHTS assay to identify small molecule agonists of H2AX - cell viability counter screen (AID 1224847; calls by dose curve; note: top concentration of the series differs between compounds; nearly all actives have a fitted effect of over 30% in size)
Method in brief: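 Viability of CHO-K1 (wild type) cells after 3 hr compound exposure was measured by CellTiter-Glo luminescence.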

[20] = qHTS assay to identify small molecule agonists of the hypoxia (HIF-1) signaling pathway - cell viability counter screen (AID 1224844; calls by dose curve; note: nearly all actives have a fitted effect of over 50% in size)
Method in brief: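 HRE-bla ME-180 cells in medium with 0.5% dialyzed FBS were preincubated 5 hrs at 37C, exposed to compounds for 17 hrs, then viability was read as CellTiter-Glo luminescence after 30 min at room temperature, in the reporter wells.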
% is set by controls: 0 for no effect and ±100 for the full control effect.

Cc1nc2sccn2c(=O)c1CCN1CCC(=C(c2ccc(F)cc2)c2ccc(F)cc2)CC1
inactive: Potency [1] | Potency [2] | Potency [3] | Potency [4] | Potency [5] | Potency [6] | Potency [7] | outcome [8] | activity change, positive = activation [10] -44.9% [at 42.5 µM] | outcome [11] | Potency [13] | Potency [14] | Potency [15]
active: Potency [9] 26.6 µM | Potency [12] 3.38 µM

C[C@H](N)C(=O)N[C@@H](C)C(=O)NC1[C@H]2CN(c3nc4c(cc3F)c(=O)c(C(=O)O)cn4-c3ccc(F)cc3F)C[C@@H]12 (some centres not stated)
inactive: Potency [1] | Potency [2] | Potency [3] | Potency [16] | Potency [5] | Potency [17] | Potency [18] | Potency [7] | Potency [19] | Potency [9] | outcome [11] | Potency [12] | Potency [13] | Potency [14]

CC(C)(C)NCC(O)COc1ccc(NC(=O)NC2CCCCC2)cc1 (configuration not stated)
inactive: Potency [1] | Potency [2] | Potency [3] | Potency [16] | Potency [5] | Potency [18] | Potency [20] | Potency [7] | outcome [8] | Potency [19] | Potency [13] | Potency [15]

CC(O)CN (configuration not stated)
inactive: Potency [1] | Potency [2] | Potency [3] | Potency [5] | Potency [17] | Potency [6] | Potency [18] | Potency [20] | outcome [8] | Potency [19] | Potency [9] | activity change, positive = activation [10] 0.61% | outcome [11] | Potency [13] | Potency [14] | Potency [15]

CCC1=C(C)CN(C(=O)NCCc2ccc(S(=O)(=O)NC(=O)NC3CCC(C)CC3)cc2)C1=O (configuration not stated)
inactive: Potency [1] | Potency [2] | Potency [3] | Potency [5] | Potency [17] | Potency [6] | Potency [18] | Potency [20] | Potency [7] | outcome [8] | Potency [9] | activity change, positive = activation [10] -15.8% [at 42.5 µM] | Potency [12] | Potency [13] | Potency [15]

CCCCCCCCCCCCSC#N
inactive: Potency [1] | Potency [2] | Potency [3] | Potency [5] | Potency [17] | Potency [6] | Potency [20] | Potency [7] | outcome [8] | Potency [19] | Potency [9] | activity change, positive = activation [10] 0.292% | outcome [11] | Potency [13] | Potency [14] | Potency [15]

Nc1ccc(C(=O)Oc2ccccc2)c(O)c1
active: Potency [1] 13.8 µM | Potency [6] 13.3 µM | activity change, positive = activation [10] 83.9% [at 42.5 µM]
inactive: Potency [2] | Potency [3] | Potency [16] | Potency [5] | Potency [17] | Potency [20] | Potency [7] | outcome [8] | Potency [19] | Potency [9] | Potency [12] | Potency [13] | Potency [14] | Potency [15]

CC(=O)CC/C=C(\C)CC/C=C(\C)CC/C=C(\C)CCC=C(C)C
inactive: Potency [1] | Potency [2] | Potency [3] | Potency [16] | Potency [5] | Potency [20] | Potency [7] | outcome [8] | Potency [19] | outcome [11] | Potency [12] | Potency [13] | Potency [14] | Potency [15]

CC/C=C/CCO
inactive: Potency [1] | Potency [2] | Potency [3] | Potency [5] | Potency [17] | Potency [6] | Potency [19] | Potency [9] | activity change, positive = activation [10] 5.37% | outcome [11] | Potency [12] | Potency [13] | Potency [14]

COc1cc(CNC(=O)CCCC/C=C/C(C)C)ccc1O
inactive: Potency [1] | Potency [2] | Potency [3] | Potency [16] | Potency [5] | Potency [18] | Potency [7] | outcome [11] | Potency [13] | Potency [14] | Potency [15]
active: Potency [12] 7.56 µM

Cc1cc(N)n(-c2ccccc2)n1
inactive: Potency [1] | Potency [2] | Potency [3] | Potency [16] | Potency [5] | Potency [17] | Potency [6] | Potency [18] | Potency [20] | Potency [7] | outcome [8] | Potency [19] | Potency [9] | outcome [11] | Potency [12] | Potency [13] | Potency [14] | Potency [15]
